Sampled rows, rich in hits. Any-hit rate of the full collection: about 2.3%.
miR-21 reporter: qHTS Assay for Modulators of miRNAs and/orActivators of miR-21; 340,000 tested, under 10 active; Potency, µM (top dose mostly 38.3 µM), for inactives: top-dose activity change, positive = activation, hits mostly activators; AID 2288, 2010; HeLa miR-21 FLuc reporter, luciferase, 48 h;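 further: % of control where 0% means no effect; miR-21 action dims this reporter so a rising signal means less miR-21 action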
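Using DMEM plus 10% FBS, HeLa miR-21-FLuc cells are incubated with test compounds (final up to about 40uM) for 48 hours; firefly luciferase signal is then imaged following reagent-mediated lysis.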
Nrf2 activator: qHTS of Nrf2 Activators; actives 0.31% (n = 410,000); AREc32 ARE-luciferase reporter (MCF7-derived line), luminescence, 24 h; AID 624171, 2012; Potency, µM (doses to about 46.1 µM), for inactives: at the top dose activation, usual class: activators; further: potency means the concentration at half of the fitted maximal effect; % of control where 0% means no effect; nearly all actives have a fitted effect of over 65% in size
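Nrf2 activation is followed as ARE-luciferase induction in the AREc32 line after one day of compound treatment; luminescence is read with Steady-Glo.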
Mito fusion yeast: qHTS Assay for Small Molecule Inhibitors of Mitochondrial Division or Activators of Mitochondrial Fusion; actives 0.23% (n = 320,000); Potency, µM (series often up to 46.1 µM), without a hit: at the top dose growth rescue (activation), actives largely listed as activators; S. cerevisiae fusion-defective mutant growth rescue, CellTiterGlo 48 h; further: potency means the concentration at half of the fitted maximal effect; % of control where 0% means no effect; nearly all actives have a fitted effect of over 45% in size
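Yeast fusion mutant, YPEG (non-fermentable carbon), compound, 48 h at 37C non-permissive; CellTiterGlo added, 10 min RT, luminescence read. Rescued growth = division inhibition.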
Nrf2 inh: Nrf2 qHTS screen for inhibitors. A549 ARE-Fluc reporter, luciferase luminescence, 18-24 h. Potency, µM (highest dose often 46 µM), without a hit: at the highest dose activity change, negative = inhibition, usual class: inhibitors. actives 2.1% (n = 360,000). AID 504444, 2011; further: potency means the concentration at half of the fitted maximal effect; on the % scale 0 is the no-effect control and ±100 the full control effect; nearly all actives have a fitted effect of over 60% in size
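Quantitative HTS in A549 cells stably bearing an antioxidant response element-firefly luciferase construct. Inhibition of Nrf2-driven transcription was scored by luminescence after 18-24 h of compound exposure at 37 °C.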
A549 tox-1: Nrf2 qHTS screen for inhibitors: counterscreen for cytotoxicity; A549 ARE-Fluc cells, CellTiter-Fluor viability, 18-24 h; Potency, µM (highest dose often 46 µM), for inactives: at the highest dose activity change, negative = cytotoxicity, hits mostly inhibitors; actives 0.16% (n = 390,000); AID 504648, 2011; further: potency means the concentration at half of the fitted maximal effect; on the % scale 0 is the no-effect control and ±100 the full control effect
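A549 ARE_Fluc cells in 5% FBS OPTI-MEM were exposed to compounds in concentration-response for 18-24 h at 37 deg C. Viability was read by CellTiter-Fluor fluorescence (Ex 405/Em 525) after 30 min, before the luciferase read.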
FLuc enzyme inh: Nrf2 qHTS screen for inhibitors: Purified Fluc Biochemical Counterscreen for Hit Validation. Potency, µM (highest dose often 57.5 µM), for inactives: at the top dose activity change, negative = inhibition, most hits filed as inhibitors. AID 720522, 2013. shares compounds with Nrf2 inh. actives 4% (n = 1,400). purified firefly luciferase, luminescence inhibition; further: potency means the concentration at half of the fitted maximal effect; on the % scale 0 is the no-effect control and ±100 the full control effect; nearly all actives have a fitted effect of over 65% in size
Target sequence (P08659 whole entry, looked up): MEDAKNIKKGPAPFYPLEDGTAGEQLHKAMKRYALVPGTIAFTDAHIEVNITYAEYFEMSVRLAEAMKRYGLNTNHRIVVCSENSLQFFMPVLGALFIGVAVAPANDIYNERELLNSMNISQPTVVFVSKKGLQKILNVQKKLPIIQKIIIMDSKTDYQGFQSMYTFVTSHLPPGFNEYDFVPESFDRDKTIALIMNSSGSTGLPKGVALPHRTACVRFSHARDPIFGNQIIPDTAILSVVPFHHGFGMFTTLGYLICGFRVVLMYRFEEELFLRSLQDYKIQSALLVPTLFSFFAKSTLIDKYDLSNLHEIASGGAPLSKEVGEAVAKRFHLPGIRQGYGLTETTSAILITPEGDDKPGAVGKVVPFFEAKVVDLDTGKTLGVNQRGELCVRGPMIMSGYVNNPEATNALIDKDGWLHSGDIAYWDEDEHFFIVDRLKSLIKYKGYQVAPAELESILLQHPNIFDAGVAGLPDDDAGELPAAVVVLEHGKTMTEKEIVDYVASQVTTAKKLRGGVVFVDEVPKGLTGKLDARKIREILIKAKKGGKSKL
A549 tox-2: Nrf2 qHTS screen for inhibitors: A549 ARE-Fluc Cytotoxicity Counterscreen for Hit Validation; shares compounds with Nrf2 inh; actives 2% (n = 1,400); Potency, µM (doses to about 46.1 µM), for the others: at the top dose activity change, negative = cytotoxicity, most hits filed as inhibitors; A549 ARE-Fluc cells, cytotoxicity counterscreen;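 further: potency means the concentration at half of the fitted maximal effect; cells exposed to compounds for 18 to 24 hours; on the % scale 0 is the no-effect control and ±100 the full control effect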
ARE-Fluc inh: Nrf2 qHTS screen for inhibitors: Nrf2 A549 ARE-Fluc Confirmation Assay for Hit Validation | Potency, µM (series often up to 46.1 µM), for inactives: at the highest dose activity change, negative = inhibition, hits mostly inhibitors | A549 ARE-firefly luciferase reporter, luminescence | actives 74% (n = 1,400) | shares compounds with Nrf2 inh; further: potency means the concentration at half of the fitted maximal effect; on the % scale 0 is the no-effect control and ±100 the full control effect; nearly all actives have a fitted effect of over 65% in size
An asterisk follows results filed as active; u = inconclusive; x = no result shown. The call rests on the fitted dose curve; in most records, active means well fitted curve in the direction sought with a large enough effect; inconclusive means small, poorly fitted or top-dose-only effect, or another doubt; inactive means no such curve, though single readings can be large; an effect the other way counts as inactive or inconclusive.

SMILES	miR-21 reporter	Nrf2 activator	Mito fusion yeast	Nrf2 inh	A549 tox-1	FLuc enzyme inh	A549 tox-2	ARE-Fluc inh
CCOc1ccc(-n2c(-c3ccccc3)c[n+]3c2CCCCC3)cc1	u	0%	-25%	2.1µM*	-18%	0%	-14%	5.8µM*
CCCOc1ccc(-c2nonc2NC(=O)c2cc(OC)c(OC)c(OC)c2)cc1OCCC	-9%	0%	x	6%	1%	x	x	x
COc1ccc(CN(C(=O)Nc2ccccc2)c2ccccn2)cc1OC	-18%	3%	x	5%	-4%	x	x	x
COc1cccc(C(=O)CN2CCN(S(=O)(=O)c3ccc(Cl)cc3)CC2)c1	-4%	5%	x	x	1%	x	x	x
CCN1/C(=C2/SC(=S)N(C)C2=O)C=Cc2cc(C)ccc21	x	0%	x	7%	5%	x	x	x
COc1ccc(C(=O)N2CCN(c3ccc([N+](=O)[O-])c(NCCc4ccc(OC)c(OC)c4)c3)CC2)cc1	19%	3%	14%	2.9µM*	u	1%	-24%	5.8µM*
Cc1cccc(NS(=O)(=O)c2ccc(Cl)c(C(=O)Nc3ccccc3C)c2)c1	15%	-1%	x	u	u	x	x	x
O=c1[nH]c(=O)n([C@@H]2O[C@H](CO)[C@@H](O)[C@H]2O)cc1F	x	x	x	x	x	0%	u	46%
CC(=O)C1(O)CCC2C3CC(C)C4=CC(=O)C=CC4(C)C3(F)C(O)CC21C (stereo unspecified)	x	0%	x	0.033µM*	-6%	2%	-1%	0.065µM*
CCOC(=O)c1nn(-c2ccc(OC)cc2)c(=O)c2c(NC(=O)Cc3ccccc3)scc12	x	x	x	8%	2%	x	x	x
COc1cc(C(=O)Nc2sc3c(c2C(=O)O)CCC(C)C3)cc(OC)c1OC (stereo unspecified)	21%	0%	14%	5.2µM*	-11%	-18%	-20%	7.3µM*
CCCCCOC(=O)CSc1nc2sc3c(c2c(=O)n1-c1ccccc1)CC(C)(CC)OC3 (stereo unspecified)	-16%	4%	x	8%	0%	x	x	x
O=C(CNC(=O)c1ccccc1)N[C@H](C(=O)Nc1cc(C(F)(F)F)ccc1Cl)c1ccccc1	x	x	x	-12%	-3%	x	x	x
COc1ccc(CCNc2cc(N3CCN(C(=O)c4ccccc4F)CC3)ccc2[N+](=O)[O-])cc1OC	7%	1%	2%	2.1µM*	u	1%	-27%	6.5µM*
Fc1ccc2[nH]c3c(N4CCc5ccccc5C4)ncnc3c2c1	u	4%	4%	7.3µM*	u	-15%	-16%	x
COc1ccccc1OCC(=O)Nc1ccncc1	-6%	4%	-2%	-20%	-2%	x	x	x
OC(c1ccccc1)(C1CCCCC1)C(CN1CCOCC1)c1ccccc1 (stereo unspecified)	17%	5%	-10%	-13%	11%	x	x	x
COc1cccc(N2CCN(C(=O)c3cc4c(s3)-c3c(C)cccc3OC4)CC2)c1	-6%	5%	x	-4%	-9%	x	x	x
Cn1cccc1CC(=O)N/N=C/c1cccc2ccccc12	-19%	9%	-6%	4%	-2%	x	x	x
NS(=O)(=O)c1ccc(NC(=S)NC(=O)/C=C/c2cccs2)cc1	-2%	2%	10%	5%	-5%	x	x	x
COc1ccccc1NS(=O)(=O)c1cccc(C(=O)NC2CCN(Cc3ccccc3)CC2)c1	x	2%	-4%	2.3µM*	u	-1%	-20%	u
Cc1ccc(C(=O)N2CCN(c3ccc(NC(=O)c4ccc5c(c4)OCCO5)cc3)CC2)cc1	8%	0%	2%	7.3µM*	-19%	0%	-22%	u
O=[N+]([O-])c1ccc2ncnc(N3CCN(Cc4ccc5c(c4)OCO5)CC3)c2c1	25%	-1%	-2%	8.2µM*	-20%	-2%	-11%	16µM*
COc1ccc(-c2noc(N3CCC(C(=O)Nc4ccccc4Cl)CC3)n2)cc1	-6%	-2%	-10%	-7%	2%	x	x	x
Nc1nc2ccc([N+](=O)[O-])cc2[nH]1	-1%	0%	-1%	-4%	-14%	x	x	x
SMILES	miR-21 reporter	Nrf2 activator	Mito fusion yeast	Nrf2 inh	A549 tox-1	FLuc enzyme inh	A549 tox-2	ARE-Fluc inh
CC1Cc2ccccc2N1c1ncnc(N)c1[N+](=O)[O-] (stereo unspecified)	u	-2%	6%	4.6µM*	-14%	2%	-25%	8.2µM*
CCCCCCCCNc1ncnc2ccccc12	23%	4%	3%	5.8µM*	u	-1%	-2%	7.3µM*
N#Cc1ccccc1NC(=O)COC(=O)c1cccs1	x	21%	x	u	2%	x	x	x
COc1ccc(CCNC(=O)c2ccc(Cl)c(S(=O)(=O)N3CCCCCC3)c2)cc1	x	-1%	29%	8.2µM*	-13%	0%	-10%	8.2µM*
O=C(COc1ccc2c(-c3ccccc3)cc(=O)oc2c1)Nc1cccnc1	2%	0%	0%	2.3µM*	1%	-17%	-6%	1.8µM*
Cn1ccc(C(=O)Nc2sc3c(c2C#N)CCC3)n1	-15%	6%	23%	3%	-1%	x	x	x
COc1cccc(-c2ncc3ccccc3c2COC(=O)N2CCOCC2)c1	x	1%	18%	-8%	-10%	x	x	x
Cc1ccc(Cl)cc1N1CCN(C(=O)c2cc3c(=O)n(C)c4ccccc4c3n2C)CC1	1%	0%	-1%	4.1µM*	-18%	4%	-22%	6.5µM*
COC(=O)c1[nH]c2c(c1C)C(=O)CC(c1cc(OC)c(OC)c(OC)c1)C2 (stereo unspecified)	20%	3%	-3%	9.2µM*	0%	4%	-6%	u
CNc1nc2c(c(=O)n(C)c(=O)n2C)n1CCCc1ccccc1	19%	0%	2%	u	-10%	x	x	x

Screening data (PubChem BioAssay)
